Records with an inconclusive call do not appear. Active and inactive are the calls of the source.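 The calls were made as follows: active = growth inhibition above 50% at the single 2 µM test dose, taken to imply half-maximal potency below 2 µM; inactive = the rest.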
Columns and labels:
[1] = antimalarial activity against Dd2 strain (AID 2302);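 also: 0% = DMSO untreated growth and 100% = chloroquine plus artemisinin killed control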; details: P. falciparum Dd2 in RBCs, LDH growth readout, 72 h; at 2 µM; stronger effect = higher value
[2] = protection against mutant huntingtin cytotoxicity, PC12 cells, LDH release (AID 1610); details: PC12 mutant huntingtin toxicity, final LDH at 4 uM, stronger effect = lower value

Structure (SMILES) | growth inhibition [1] | normalised LDH release [2]
COc1ccc(C[C@H](N)C(=O)N[C@H]2[C@@H](O)[C@H](n3cnc4c(N(C)C)ncnc43)O[C@@H]2CO)cc1 | 91% (active) | –
O=c1cc(-c2ccc(O)cc2)oc2cc(O)cc(O)c12 | – | 0.887

Reference: PubChem BioAssay
